About 79,000 compounds went through this panel and 15% of them were active in at least one assay; those are over-represented in the sample as a whole. Activity calls are given as the source filed them. No stated cut-off is given here; in the data, active means growth inhibition above about 70%; inactive means the rest.
Experiment: NCI Yeast Anticancer Drug Screen. Data for the rad50 strain (AID 155);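 further: 0% = growth of vehicle-only cultures of the same strain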
Settings: S. cerevisiae rad50 strain growth inhibition; at 50.0 µM; hits give high values
In short: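 Growth of the mutant yeast was measured after compound exposure and referenced to vehicle-treated cultures.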

Structure (SMILES)	growth inhibition
O=c1c2c([nH]n1-c1ccccc1)-c1ccccc1CS2	40.2% (inactive)
O=C1CN(c2ccccc2)CC(=O)N2C(c3ccccc3)CCCN12 (stereo unspecified)	22.3% (inactive)
COC(=O)C1(C)CCCC2(C)C3CCC(C(C)C)CC3CCC12 (stereo unspecified)	24.9% (inactive)
COC(=O)C1(C2CCCCCCC2=O)NC(=S)NC(=O)C1C#N (stereo unspecified)	4.35% (inactive)
CC1(Cn2ccc(=O)[nH]c2=O)CC(C2(C)OCCO2)C(=O)O1 (stereo unspecified)	-16.6% (inactive)
CN(C)Cc1ccccc1COC(=O)c1ccc(Cl)cc1	12.8% (inactive)
Cc1ccc(S(=O)(=O)OCC2C(COS(=O)(=O)c3ccc(C)cc3)C3C4C5C2C2C3C4C52)cc1 (stereo unspecified)	-15.9% (inactive)
O=C(O)COc1ccccc1OCC(=O)O	17.4% (inactive)
Cc1cc(C=O)c(C)[nH]1	3.9% (inactive)
CCc1ccc(/C(C#N)=C/c2ccc(N(C)CCC#N)cc2)cc1	10.8% (inactive)
CC(=O)NC(C(=O)NC(CSCc1ccccc1)C(=O)O)=C(C)C (stereo unspecified)	-2.05% (inactive)
CC1=CC2OC3C(OC(=O)c4ccccc4)C(OC(=O)c4ccccc4)C(C)(C2(COC(=O)c2ccccc2)CC1)C31CO1 (stereo unspecified)	6.3% (inactive)
Nc1[nH]c(=S)[nH]c(=O)c1N=Nc1c(Br)cc(S(N)(=O)=O)cc1Br	4.65% (inactive)
CCCCCCC1=CC(=O)CC(=O)C1	25.9% (inactive)
C/C(=N/NC(N)=O)C(=O)O	-0.15% (inactive)
Cc1cc([N+](=O)[O-])c(NCCOC(=O)c2ccc([N+](=O)[O-])cc2)c([N+](=O)[O-])c1	-24.1% (inactive)

— PubChem BioAssay (NCI)
